Compound activity as filed in PubChem BioAssay.
PLK1 PBD inh: PLK1 (human) polo-box domain binding inhibition | AID 720504 | Plk1 PBD binding of FITC phosphopeptide, fluorescence polarization | 360,000 tested, 2.8% active | Potency, µM, actives largely listed as inhibitors; also: series mostly up to about 57 µM; nearly all actives have a fitted effect of over 65% in size
PI5P4Ka inh: PI5P4K alpha (human) kinase inhibition | 330,000 tested, 1.2% active | max response, % | AID 652105 | PI5P4Kalpha enzyme, ADP-Glo luminescence, 60 min; hits give low values; active = max response of -50% or lower; inconclusive = between -30% and -50%; inactive = -30% or higher; also: value at the top dose of about 77 µM
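Single end-point luminescence (ADP-Glo) quantified ADP from PI5P4Kalpha turnover; ATP 5 microM final, 1 h at RT, 0.1% CHAPS and 0.28 mM EGTA in HEPES pH 7.4.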
JMJD2A Tudor inh: JMJD2A Tudor domain (human) inhibition; O75164; AlphaScreen JMJD2A-Tudor / H3K4me3 peptide binding; Potency, µM (doses to about 114 µM), most hits filed as inhibitors; 390,000 tested, 4.4% active; also: nearly all actives have a fitted effect of over 50% in size
HP1b chromo inh: inhibitors of HP1-beta chromodomain binding to methylated histone tails | P83916 | AlphaScreen HP1-beta / biotin-H3K9me3 peptide binding | Potency, µM (top dose mostly 114 µM), actives largely listed as inhibitors | 390,000 tested, 0.56% active; also: nearly all actives have a fitted effect of over 70% in size
Target sequence (P83916 whole entry, looked up): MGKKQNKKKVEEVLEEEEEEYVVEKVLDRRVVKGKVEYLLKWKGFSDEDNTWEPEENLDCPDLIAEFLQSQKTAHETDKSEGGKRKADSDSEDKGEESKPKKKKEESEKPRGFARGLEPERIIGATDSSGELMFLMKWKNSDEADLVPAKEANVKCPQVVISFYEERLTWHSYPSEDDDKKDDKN
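HP1-beta protein (50 nM final) preincubated 30 min at room temperature with biotinylated H3(1-18)K9me3 peptide (50 nM) in PBS pH 7.4, 0.01% Tween-20, then compound added for 30 min. AlphaScreen streptavidin donor/nickel chelate acceptor beads (10 ug/mL final), 30 min dark, luminescence read.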
G9a block: blocks human histone lysine methyltransferase G9a | Q96KQ7 | G9a H3K9 monomethylation, AlphaScreen, 2 h | Potency, µM (doses to about 102 µM), most hits filed as inhibitors | 350,000 tested, 8.8% active | AID 504332; also: nearly all actives have a fitted effect of over 75% in size
Target sequence (Q96KQ7 913-1193 limits assumed): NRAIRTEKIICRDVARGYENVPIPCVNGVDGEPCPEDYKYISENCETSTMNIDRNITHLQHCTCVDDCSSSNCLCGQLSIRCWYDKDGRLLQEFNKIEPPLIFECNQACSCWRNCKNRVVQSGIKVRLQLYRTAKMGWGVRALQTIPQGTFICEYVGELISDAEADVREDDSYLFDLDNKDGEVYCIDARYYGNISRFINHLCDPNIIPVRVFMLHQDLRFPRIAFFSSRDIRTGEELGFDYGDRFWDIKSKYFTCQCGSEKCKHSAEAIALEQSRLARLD
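Chemiluminescent proximity detection of H3K9 monomethylation, read after 10 min bead incubation in the dark. Reaction: 20 nM G9a, 500 nM biotin-H3K9 peptide, 20 uM SAM cofactor, 2 h, room temperature, following 15 min enzyme-compound preincubation.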
BAZ2B inh: inhibitors of human BAZ2B bromodomain; Q9UIF8; AlphaScreen BAZ2B-H3K14Ac peptide displacement; Potency, µM (series often up to 114 µM), hits mostly inhibitors; 360,000 tested, 4.4% active; AID 504333; also: nearly all actives have a fitted effect of over 60% in size
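BAZ2B 50 nM plus b-H3(5-23)K14Ac 50 nM, PBS pH 7.4/0.01% Tween-20, 30 min RT; compound added (max 110 uM), 30 min RT; streptavidin donor/Ni-chelate acceptor beads 10 ug/mL final, 20 min dark; AlphaScreen read.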
A number is an active result; [ ] = another dose, or the depositor's remark. A selection: hits, their analogues and other compounds. The true share with any hit is near 12%. Unless noted, calls follow the shape of the dose curve; as a rule, active = well fitted curve in the direction sought with a large enough effect; inconclusive = small, poorly fitted or top-dose-only effect, or another doubt; inactive = no such curve, though single readings can be large; an effect the other way counts as inactive or inconclusive.

COc1ccc(-c2nc(-c3cccc(C)c3)nc(N3CCN(C)CC3)c2C#N)cc1 was read as PLK1 PBD inh inactive, PI5P4Ka inh inactive, JMJD2A Tudor inh inactive, HP1b chromo inh inactive, G9a block 79µM and BAZ2B inh inactive.
Screening CCc1c(C)nc2nncn2c1Nc1cccc(C)c1 returned JMJD2A Tudor inh inactive, HP1b chromo inh inactive, G9a block inactive and BAZ2B inh inactive.
CCOC(=O)N1CCC(NC(=O)CCCN2C(=O)CSc3ncccc32)CC1 was read as PLK1 PBD inh inactive, PI5P4Ka inh inactive, JMJD2A Tudor inh inactive, HP1b chromo inh inactive, G9a block inactive and BAZ2B inh inactive.
`COC(=O)c1ccc2nc(C)cc(Nc3ccc(N(C)C)cc3)c2c1` gave PLK1 PBD inh inactive, PI5P4Ka inh inactive, JMJD2A Tudor inh inconclusive, HP1b chromo inh inactive, G9a block 50µM and BAZ2B inh 40µM.
Screening CCOC(=O)c1ccc(N2C(=O)Cc3ccccc3C2=O)cc1 returned PLK1 PBD inh inactive, PI5P4Ka inh inactive, JMJD2A Tudor inh inactive, HP1b chromo inh inactive, G9a block inconclusive and BAZ2B inh inactive.
Screening CN(Cc1ccccc1)C(=O)c1[nH]cnc1C(=O)NCc1ccccc1 returned PLK1 PBD inh inactive, PI5P4Ka inh inactive, JMJD2A Tudor inh inactive, HP1b chromo inh inactive, G9a block inactive[0.501 µM] and BAZ2B inh inconclusive.
Screening CCN1CCN(CC(O)COC(C)C)CC1 (stereo not given) returned PLK1 PBD inh inactive, JMJD2A Tudor inh inactive, HP1b chromo inh inactive, G9a block 50µM and BAZ2B inh inactive.
`C=CC1=C(C(=O)O)N2C(=O)C(NC(=O)Cc3ccccc3)C2SC1` (stereo not given) gave PLK1 PBD inh 27µM, JMJD2A Tudor inh 40µM, HP1b chromo inh 79µM, G9a block inconclusive and BAZ2B inh inconclusive.
Screening Cc1ccc(NC(=O)CNC(=O)c2cccs2)nc1 returned PLK1 PBD inh inactive, PI5P4Ka inh inactive, JMJD2A Tudor inh inactive, HP1b chromo inh inactive, G9a block inactive and BAZ2B inh inactive.
For CN(C)C(=N)c1n[nH]nc1SCc1ccccc1 the results were PLK1 PBD inh inactive, PI5P4Ka inh inactive, JMJD2A Tudor inh inactive, HP1b chromo inh inactive, G9a block inactive and BAZ2B inh 79µM.
For Nc1ccccc1Nc1nc2ccccc2[nH]1 the results were PLK1 PBD inh inactive, PI5P4Ka inh inactive, JMJD2A Tudor inh inactive, HP1b chromo inh inactive, G9a block 89µM and BAZ2B inh inconclusive.
Cc1ccc(OCc2nc(-c3ccc(C(=O)N4CCN(c5cc(Cl)ccc5C)CC4)cc3)oc2C)cc1 was read as JMJD2A Tudor inh inactive, HP1b chromo inh inactive, G9a block inactive and BAZ2B inh inactive.
For N#Cc1cccc(NC(=O)N2CCCC3(CCN(C(=O)c4cnccn4)CC3)C2)c1 the results were G9a block inactive[12.7 µM].
Cc1cc(-c2ccc(S(=O)(=O)N3CCN(c4ccc(Cl)cc4)CC3)s2)on1 was read as JMJD2A Tudor inh inactive, HP1b chromo inh inactive, G9a block inactive and BAZ2B inh inactive.
CCCS(=O)(=O)c1nc(S(=O)(=O)c2ccc(C)cc2)c(NCc2ccccn2)s1 was read as PLK1 PBD inh inactive, PI5P4Ka inh inactive, JMJD2A Tudor inh inactive, HP1b chromo inh inactive, G9a block 35µM and BAZ2B inh inactive.
Screening CC1CC(C)CN(C(=O)COC(=O)Cc2ccc(Br)cc2)C1 (stereo not given) returned PLK1 PBD inh 29.9µM, PI5P4Ka inh inactive, JMJD2A Tudor inh inactive, HP1b chromo inh inactive, G9a block inactive and BAZ2B inh inactive.
CCOC(=O)c1ccc(N2C(=O)CC(C(=O)OC)=C2C)cc1 was read as PLK1 PBD inh inconclusive, PI5P4Ka inh inactive, JMJD2A Tudor inh inactive, HP1b chromo inh inactive, G9a block inactive and BAZ2B inh inactive.
For Cc1cccc(Nc2nc(C)nc3c2oc2ccccc23)c1 the results were PLK1 PBD inh inactive, PI5P4Ka inh inactive, JMJD2A Tudor inh inactive, HP1b chromo inh inactive, G9a block 79µM and BAZ2B inh inconclusive.
For CN1c2ccc([N+](=O)[O-])cc2N(C)C1(C)c1ccccc1 (stereo not given) the results were PLK1 PBD inh inactive, PI5P4Ka inh inactive, JMJD2A Tudor inh 10µM, HP1b chromo inh 10µM and BAZ2B inh 8.9µM.
Screening c1ccc(OCCCCn2cnc3ccccc32)cc1 returned PLK1 PBD inh inactive, PI5P4Ka inh inactive, JMJD2A Tudor inh inactive, HP1b chromo inh inactive, G9a block inactive and BAZ2B inh inactive.
Screening O=c1c2ccccc2nc2n1C(CBr)CS2 (stereo not given) returned PLK1 PBD inh inconclusive, PI5P4Ka inh inactive, JMJD2A Tudor inh inactive, HP1b chromo inh inactive, G9a block inconclusive and BAZ2B inh inactive.
Screening COc1cccc(CN2CCN(C(=O)c3ccco3)CC2)c1 returned PLK1 PBD inh inactive, PI5P4Ka inh inactive, JMJD2A Tudor inh 28.2µM, HP1b chromo inh inconclusive, G9a block 20µM and BAZ2B inh 28.2µM.
CCS(=O)(=O)c1ccc2oc(SCC(=O)NCc3ccccc3)nc2c1 was read as PLK1 PBD inh inactive, PI5P4Ka inh inactive, JMJD2A Tudor inh inactive, HP1b chromo inh inactive, G9a block inactive and BAZ2B inh inactive.
For Cc1ccc(S(=O)(=O)Nc2cc(C(F)(F)F)ccc2N2CCOCC2)c(C)c1 the results were PLK1 PBD inh inactive, PI5P4Ka inh inactive, JMJD2A Tudor inh inactive, HP1b chromo inh inactive, G9a block 50.1µM and BAZ2B inh inactive.
`COc1cccc(OC)c1C(=O)NC(=S)Nc1ccc2c(c1)OCCO2` gave PLK1 PBD inh inactive, PI5P4Ka inh inactive, JMJD2A Tudor inh inconclusive, HP1b chromo inh inactive, G9a block 56µM and BAZ2B inh inactive.
For CCN(CCNC(=O)C1CCN(c2nnc(-n3cccc3)s2)CC1)c1ccccc1 the results were PLK1 PBD inh inactive, PI5P4Ka inh inactive, JMJD2A Tudor inh inactive, HP1b chromo inh inactive, G9a block 16µM and BAZ2B inh inactive.
For Cc1sc(NC(=O)C2CSC3(C)CCC(=O)N23)nc1-c1ccccc1 (stereo not given) the results were PLK1 PBD inh inactive, PI5P4Ka inh inactive, JMJD2A Tudor inh inactive, HP1b chromo inh inactive, G9a block 50µM and BAZ2B inh inconclusive.
Cc1oc2c(O)c(O)ccc2c(=O)c1-c1ccc(Cl)cc1 was read as PLK1 PBD inh inactive, PI5P4Ka inh inactive, JMJD2A Tudor inh inactive, HP1b chromo inh inactive, G9a block 5µM and BAZ2B inh inconclusive.
Screening O=C(N/N=C/c1ccc(O)cc1O)c1ccncc1 returned PLK1 PBD inh inactive, PI5P4Ka inh inactive, JMJD2A Tudor inh 56µM, HP1b chromo inh inactive, G9a block inactive and BAZ2B inh 32µM.
C=CCn1c(-c2ccc(=O)n(Cc3ccccc3)c2)n[nH]c1=S was read as G9a block 17.8µM and BAZ2B inh inactive.
Screening Cc1ccc(/C=C2\SC(=S)N(CC3CCCO3)C2=O)o1 (stereo not given) returned PLK1 PBD inh 24µM, PI5P4Ka inh inconclusive, JMJD2A Tudor inh 35µM, HP1b chromo inh 32µM, G9a block 5.6µM and BAZ2B inh 32µM.
COCC(=O)N1CCC2(CC1)CN(c1ccc(-c3ccccc3)cc1)C2 was read as G9a block inactive[12.7 µM].
